In the supplement of paper PMC10849652:
Targets with a hit are over-represented here; the source holds about 7,900 in all. About 0.6% of all pairs of compound and target were hits.

How the values were obtained:
Test in all cases: log2 fold change, soluble protein after heating vs DMSO (PISA); higher = thermal stabilisation; K562 cells, 10 uM, 30 min; active = over 0.2 and 3.5 SD of the protein, either way, in both replicates (recomputed)
[1] = compound: COC1=CC=C(C=C1)CN2C=CC3=C2C=C(C=C3)C(=O)NO
Outline: (§1)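 Soluble protein was quantified by TMTpro 16plex LC-MS/MS after channel sums were equalised. It was obtained as the supernatant after 21,000xg for 90 min from pooled aliquots of K562 cells (2×10^6 cells/mL, 10 μM compound, 30 min) heated for 3 min across 48°C-58°C and extracted in PBS with 0.5% NP-40 at 4°C. Thermal stability values are relative to control samples and come from duplicates. They are given as log2 fold changes.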

[2] = compound: CON(C)C(=O)N1N=C(c2cc(F)ccc2F)S[C@@]1(CCCN)c1ccccc1 [filanesib]
Outline: as §1

[3] = compound: CO[C@H]1C[C@@H]2CC[C@@H](C)[C@@](O)(O2)C(=O)C(=O)N2CCCC[C@H]2C(=O)O[C@H]([C@H](C)C[C@@H]2CC[C@H](n3cnnn3)[C@H](OC)C2)CC(=O)[C@H](C)/C=C(\C)[C@@H](O)[C@@H](OC)C(=O)[C@H](C)C[C@H](C)/C=C/C=C/C=C/1C [zotarolimus]
Outline: as §1

[4] = compound: COc1cc(C(=O)O)ccc1NC(=O)[C@@H]1N[C@@H](CC(C)(C)C)[C@](C#N)(c2ccc(Cl)cc2F)[C@H]1c1cccc(Cl)c1F [idasanutlin]
Outline: as §1

[5] = compound: COc1cc(Nc2ncc3c(n2)-c2ccc(Cl)cc2C(c2c(F)cccc2OC)=NC3)ccc1C(=O)O [alisertib]
Outline: as §1

[6] = compound: COc1cc2nc(-c3cc(F)ccc3O)nc(N[C@@H]3CNC[C@H]3C(C)(C)O)c2cc1OC
Outline: as §1

[7] = compound: COc1cc2ncnc(Nc3ccc(F)c(Cl)c3)c2cc1OCCCN1CCOCC1 [gefitinib]
Outline: as §1

[8] = compound: COc1cccc2cc(-c3nc([C@H]4CC[C@H](C(=O)O)CC4)n4ncnc(N)c34)[nH]c12
Outline: as §1

[9] = compound: CS(=O)(=O)CCNCc1ccc(-c2ccc3ncnc(Nc4ccc(OCc5cccc(F)c5)c(Cl)c4)c3c2)o1 [lapatinib]
Outline: as §1

[10] = compound: CS(=O)(=O)N1CCN(Cc2cc3nc(-c4cccc5[nH]ncc45)nc(N4CCOCC4)c3s2)CC1 [pictilisib]
Outline: as §1

[11] = compound: CS(=O)(=O)c1ccc(-c2cnc(N)c(C(=O)Nc3ccccc3)n2)cc1
Outline: as §1

[12] = compound: C[C@@H](Oc1cc(-c2cnn(C3CCNCC3)c2)cnc1N)c1c(Cl)ccc(F)c1Cl [crizotinib]
Outline: as §1

[13] = compound: C[C@@H]1COCCN1C2=NC(=NC(=C2)C3(CC3)S(=O)(=O)C)C4=C5C=CNC5=CC=C4
Outline: as §1

[14] = compound: C[C@H](C1=CC=C(C=C1)C(=O)NC2=C3C=CNC3=NC=C2)N
Outline: as §1

[15] = compound: C[C@H](Nc1ncnc2nc[nH]c12)c1cc2cccc(Cl)c2c(=O)n1-c1ccccc1 [duvelisib]
Outline: as §1

[16] = compound: Cc1cc(Nc2cc(CN3CCOCC3)c3nc(C)c(Cc4ccc(Cl)cc4F)n3n2)n[nH]1 [gandotinib]
Outline: as §1

[17] = compound: Cc1cc(Nc2cc(N3CCN(C)CC3)nc(Sc3ccc(NC(=O)C4CC4)cc3)n2)n[nH]1 [tozasertib]
Outline: as §1

[18] = compound: Cc1cc(SCc2sc(-c3ccc(C(F)(F)F)cc3)nc2C)ccc1OCC(=O)O
Outline: as §1

[19] = compound: Cc1ccc(-n2nc(C(C)(C)C)cc2NC(=O)Nc2ccc(OCCN3CCOCC3)c3ccccc23)cc1 [doramapimod]
Outline: as §1

[20] = compound: Cc1ccc(C(=O)N(CCCN)[C@@H](c2nc3cc(Cl)ccc3c(=O)n2Cc2ccccc2)C(C)C)cc1 [ispinesib]
Outline: as §1

Measured: log2 fold change

RIOK2 (UniProt Q9BVS4)
Chain of UniProt Q9BVS4 (Q9BVS4 whole entry, looked up): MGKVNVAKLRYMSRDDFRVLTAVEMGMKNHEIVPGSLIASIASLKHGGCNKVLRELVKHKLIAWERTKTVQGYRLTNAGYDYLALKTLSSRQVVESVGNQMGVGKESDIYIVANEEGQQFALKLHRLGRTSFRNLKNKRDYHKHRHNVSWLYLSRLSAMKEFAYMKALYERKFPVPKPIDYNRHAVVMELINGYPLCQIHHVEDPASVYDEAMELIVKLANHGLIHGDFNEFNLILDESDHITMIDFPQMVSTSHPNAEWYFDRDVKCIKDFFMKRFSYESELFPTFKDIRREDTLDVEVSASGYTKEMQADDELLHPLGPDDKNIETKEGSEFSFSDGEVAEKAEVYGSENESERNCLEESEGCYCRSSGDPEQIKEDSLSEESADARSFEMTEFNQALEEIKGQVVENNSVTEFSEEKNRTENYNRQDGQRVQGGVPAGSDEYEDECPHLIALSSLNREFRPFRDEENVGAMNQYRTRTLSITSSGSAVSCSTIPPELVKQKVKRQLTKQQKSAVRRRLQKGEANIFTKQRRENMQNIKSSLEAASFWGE
inactive: [1] -0.039 | [2] 0.064 | [3] -0.017 | [4] 0.01 | [5] -0.025 | [6] 0.074 | [7] -0.101 | [8] -0.057 | [9] 0.08 | [10] 0.049 | [11] 0.059 | [12] -0.057 | [13] -0.167 | [14] 0.189 | [15] -0.037 | [16] 0.263 | [17] -0.001 | [18] 0.053 | [19] 0.084 | [20] -0.019

RB1 (UniProt P06400)
Chain of UniProt P06400 (P06400 whole entry, looked up): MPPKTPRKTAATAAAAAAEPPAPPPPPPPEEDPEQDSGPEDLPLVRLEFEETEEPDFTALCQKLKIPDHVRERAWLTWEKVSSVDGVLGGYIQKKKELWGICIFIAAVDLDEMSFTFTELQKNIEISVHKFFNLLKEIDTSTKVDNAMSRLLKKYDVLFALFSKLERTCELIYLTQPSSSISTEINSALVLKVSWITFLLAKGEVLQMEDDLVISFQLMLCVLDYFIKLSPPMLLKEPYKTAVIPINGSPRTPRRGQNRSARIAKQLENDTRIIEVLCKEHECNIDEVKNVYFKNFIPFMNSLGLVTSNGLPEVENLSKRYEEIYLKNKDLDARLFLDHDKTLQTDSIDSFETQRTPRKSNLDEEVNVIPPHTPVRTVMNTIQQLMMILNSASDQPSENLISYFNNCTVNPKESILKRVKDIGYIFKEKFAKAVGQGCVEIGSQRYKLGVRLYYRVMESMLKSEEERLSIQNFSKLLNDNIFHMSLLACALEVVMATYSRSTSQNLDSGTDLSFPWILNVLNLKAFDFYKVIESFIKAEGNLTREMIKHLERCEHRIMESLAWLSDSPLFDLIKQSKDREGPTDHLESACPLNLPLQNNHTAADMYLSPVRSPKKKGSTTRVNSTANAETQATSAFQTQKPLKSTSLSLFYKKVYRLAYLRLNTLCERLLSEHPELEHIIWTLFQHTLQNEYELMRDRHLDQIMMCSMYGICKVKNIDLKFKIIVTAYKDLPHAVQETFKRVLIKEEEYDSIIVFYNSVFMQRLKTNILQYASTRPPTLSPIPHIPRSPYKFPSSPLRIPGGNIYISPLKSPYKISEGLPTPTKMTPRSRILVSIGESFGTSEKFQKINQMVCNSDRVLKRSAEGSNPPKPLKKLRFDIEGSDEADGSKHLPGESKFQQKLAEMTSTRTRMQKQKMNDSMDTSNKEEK
inactive: [1] -0.028 | [2] -0.08 | [3] 0.011 | [4] 0 | [5] -0.016 | [7] 0.006 | [8] 0.052 | [9] 0.025 | [10] 0.033 | [11] 0.041 | [12] -0.112 | [13] 0.117 | [14] -0.07 | [15] 0.033 | [16] -0.168 | [17] -0.001 | [18] -0.024 | [19] 0.022 | [20] -0.002
active: [6] -0.325

RABGAP1L isoform 3 (UniProt Q5R372)
inactive: [1] -0.108 | [2] -0.026 | [3] -0.006 | [4] -0.05 | [5] -0.008 | [6] -0.025 | [7] 0.035 | [8] 0.033 | [9] 0.012 | [10] -0.066 | [11] -0.018 | [12] 0.005 | [13] -0.004 | [14] -0.138 | [15] -0.013 | [16] -0.018 | [17] -0.011 | [18] 0.05 | [19] 0.052 | [20] 0.046

RNPEP (UniProt Q9H4A4)
inactive: [1] 0.008 | [2] -0.083 | [3] 0.044 | [4] -0.02 | [5] -0.018 | [6] -0.009 | [7] -0.023 | [8] 0 | [9] 0.043 | [10] 0.008 | [11] 0.037 | [12] -0.081 | [13] 0.081 | [14] -0.034 | [15] 0.039 | [16] -0.053 | [17] 0.018 | [18] 0.083 | [19] -0.031 | [20] -0.086

RIOK3 (UniProt O14730)
Chain of UniProt O14730 (O14730 whole entry, looked up): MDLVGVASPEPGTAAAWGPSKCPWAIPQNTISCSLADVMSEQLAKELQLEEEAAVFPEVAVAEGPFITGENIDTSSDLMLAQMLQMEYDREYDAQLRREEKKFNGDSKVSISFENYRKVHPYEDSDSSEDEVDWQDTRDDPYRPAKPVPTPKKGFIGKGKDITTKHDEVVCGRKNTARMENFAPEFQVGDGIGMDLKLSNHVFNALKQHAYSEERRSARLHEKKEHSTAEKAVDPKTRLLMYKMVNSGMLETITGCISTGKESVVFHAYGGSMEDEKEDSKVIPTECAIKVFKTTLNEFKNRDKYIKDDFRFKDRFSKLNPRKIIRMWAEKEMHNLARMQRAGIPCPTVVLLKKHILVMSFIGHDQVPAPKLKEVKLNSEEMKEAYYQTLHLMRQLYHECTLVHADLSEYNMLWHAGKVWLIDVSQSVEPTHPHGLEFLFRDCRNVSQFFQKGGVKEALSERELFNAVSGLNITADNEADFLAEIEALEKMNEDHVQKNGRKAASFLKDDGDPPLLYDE
inactive: [1] -0.039 | [2] -0.049 | [3] -0.019 | [4] 0.052 | [5] -0.029 | [6] -0.009 | [7] 0.007 | [8] 0.01 | [9] 0.003 | [10] 0.095 | [11] -0.004 | [12] -0.031 | [13] 0.029 | [14] -0.026 | [15] 0.034 | [16] 0.086 | [17] -0.033 | [18] -0.011 | [19] -0.019 | [20] -0.004

SESN2 (UniProt P58004)
Chain of UniProt P58004 (P58004 whole entry, looked up): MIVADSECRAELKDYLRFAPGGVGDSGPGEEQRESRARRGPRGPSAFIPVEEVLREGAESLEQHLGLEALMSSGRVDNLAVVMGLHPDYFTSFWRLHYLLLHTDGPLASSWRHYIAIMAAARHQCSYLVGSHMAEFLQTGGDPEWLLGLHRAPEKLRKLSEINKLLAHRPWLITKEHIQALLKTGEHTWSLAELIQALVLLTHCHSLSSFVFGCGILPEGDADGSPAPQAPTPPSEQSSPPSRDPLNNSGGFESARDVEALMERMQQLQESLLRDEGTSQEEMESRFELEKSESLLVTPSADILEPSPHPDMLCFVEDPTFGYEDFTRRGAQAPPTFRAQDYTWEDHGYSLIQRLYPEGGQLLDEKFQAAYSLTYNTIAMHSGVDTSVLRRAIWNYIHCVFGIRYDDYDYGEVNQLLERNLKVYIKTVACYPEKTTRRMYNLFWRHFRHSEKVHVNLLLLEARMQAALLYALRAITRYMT
inactive: [1] 0.013 | [2] -0.174 | [3] 0.099 | [4] -0.107 | [5] -0.005 | [6] -0.112 | [7] 0.08 | [8] -0.085 | [9] 0.25 | [10] 0.167 | [11] 0.042 | [12] -0.191 | [13] -0.028 | [14] 0.077 | [15] -0.018 | [16] -0.046 | [17] 0 | [18] 0.006 | [19] 0.192 | [20] -0.322

RBM8A (UniProt Q9Y5S9)
inactive: [1] -0.061 | [2] 0.028 | [3] -0.018 | [4] -0.01 | [5] -0.024 | [6] 0.094 | [7] 0.038 | [8] -0.029 | [9] -0.028 | [10] -0.013 | [11] 0.012 | [13] 0.007 | [14] 0.025 | [15] 0.019 | [16] 0.069 | [17] -0.015 | [18] 0.025 | [19] -0.078 | [20] 0.099
active: [12] 0.287

RAC1 (UniProt P63000)
active: [1] 0.474
inactive: [2] -0.118 | [3] 0.044 | [4] 0.003 | [5] -0.066 | [6] 0.02 | [7] 0.039 | [8] 0.006 | [9] 0.004 | [10] -0.094 | [11] -0.094 | [12] 0 | [13] -0.04 | [14] -0.06 | [15] 0.001 | [16] -0.037 | [17] 0.065 | [18] -0.044 | [19] 0.112 | [20] 0.024

RBM22 (UniProt Q9NW64)
Chain of UniProt Q9NW64 (Q9NW64 whole entry, looked up): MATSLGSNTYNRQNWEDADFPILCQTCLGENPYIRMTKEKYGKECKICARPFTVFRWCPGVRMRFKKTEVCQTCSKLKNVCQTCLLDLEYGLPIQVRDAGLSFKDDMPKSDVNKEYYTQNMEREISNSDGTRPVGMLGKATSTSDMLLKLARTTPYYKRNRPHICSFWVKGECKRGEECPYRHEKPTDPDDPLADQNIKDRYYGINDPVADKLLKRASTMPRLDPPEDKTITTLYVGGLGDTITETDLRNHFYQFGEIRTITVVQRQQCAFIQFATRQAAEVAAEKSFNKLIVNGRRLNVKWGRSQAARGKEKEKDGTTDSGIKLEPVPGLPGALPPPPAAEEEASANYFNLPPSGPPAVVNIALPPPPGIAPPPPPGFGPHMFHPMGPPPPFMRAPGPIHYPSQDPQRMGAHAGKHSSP
inactive: [1] -0.105 | [2] 0.096 | [3] 0 | [4] 0.056 | [5] -0.002 | [6] 0.021 | [7] -0.058 | [8] 0.083 | [9] 0.036 | [10] -0.031 | [11] -0.045 | [12] 0.061 | [13] -0.053 | [14] 0.121 | [15] -0.052 | [16] -0.04 | [17] -0.052 | [18] 0 | [19] -0.025 | [20] -0.053

RNF2 (UniProt Q99496)
inactive: [1] -0.104 | [2] 0.023 | [3] 0 | [4] -0.01 | [5] -0.105 | [6] -0.04 | [7] 0.106 | [8] 0.039 | [9] 0.011 | [10] 0.099 | [11] 0.008 | [12] -0.028 | [13] -0.013 | [14] -0.105 | [15] -0.033 | [16] -0.091 | [17] 0.149 | [18] 0.073 | [19] -0.093

RBM39 (UniProt Q14498)
Chain of UniProt Q14498 (Q14498 whole entry, looked up): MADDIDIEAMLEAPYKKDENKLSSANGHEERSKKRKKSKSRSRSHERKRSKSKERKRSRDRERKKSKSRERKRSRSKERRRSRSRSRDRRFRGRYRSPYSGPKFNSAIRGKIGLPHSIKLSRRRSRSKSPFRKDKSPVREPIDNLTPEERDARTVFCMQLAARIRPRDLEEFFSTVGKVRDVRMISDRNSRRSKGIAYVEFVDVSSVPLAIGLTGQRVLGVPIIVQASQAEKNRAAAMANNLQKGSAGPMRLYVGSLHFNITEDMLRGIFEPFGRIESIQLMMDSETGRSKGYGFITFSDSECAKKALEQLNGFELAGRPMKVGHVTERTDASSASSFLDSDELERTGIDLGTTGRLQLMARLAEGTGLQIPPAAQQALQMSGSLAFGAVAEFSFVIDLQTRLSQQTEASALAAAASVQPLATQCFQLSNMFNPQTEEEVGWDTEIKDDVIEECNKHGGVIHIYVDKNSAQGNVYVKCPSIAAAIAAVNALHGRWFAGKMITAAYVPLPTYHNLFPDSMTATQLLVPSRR
inactive: [1] 0.117 | [2] 0.129 | [3] -0.006 | [4] 0.262 | [5] -0.058 | [6] -0.055 | [7] -0.019 | [8] 0.009 | [9] 0.026 | [10] -0.014 | [11] -0.043 | [12] -0.114 | [13] 0.033 | [14] -0.01 | [15] -0.012 | [16] -0.052 | [17] 0.081 | [18] 0.036 | [19] -0.02 | [20] -0.032

RPS20 isoform 2 (UniProt P60866)
inactive: [1] -0.086 | [2] 0.085 | [3] 0.019 | [4] 0.047 | [5] -0.018 | [6] -0.015 | [7] -0.036 | [8] -0.157 | [9] 0.108 | [10] -0.006 | [11] -0.062 | [12] 0.013 | [13] -0.176 | [14] 0.174 | [15] -0.034 | [16] 0.129 | [17] 0.008 | [18] 0.004 | [19] 0.048 | [20] -0.066

RRS1 (UniProt Q15050)
inactive: [1] -0.111 | [2] 0.593 | [3] 0.033 | [4] 0.262 | [5] -0.171 | [6] 0.01 | [7] 0.005 | [8] -0.169 | [9] 0.137 | [10] -0.096 | [11] -0.022 | [12] 0 | [13] -0.365 | [14] 0.304 | [15] -0.181 | [16] 0.089 | [17] 0.094 | [18] -0.034 | [19] 0.235 | [20] 0.019

RAD50 isoform 2 (UniProt Q92878)
Chain of UniProt Q92878 (Q92878 whole entry, looked up): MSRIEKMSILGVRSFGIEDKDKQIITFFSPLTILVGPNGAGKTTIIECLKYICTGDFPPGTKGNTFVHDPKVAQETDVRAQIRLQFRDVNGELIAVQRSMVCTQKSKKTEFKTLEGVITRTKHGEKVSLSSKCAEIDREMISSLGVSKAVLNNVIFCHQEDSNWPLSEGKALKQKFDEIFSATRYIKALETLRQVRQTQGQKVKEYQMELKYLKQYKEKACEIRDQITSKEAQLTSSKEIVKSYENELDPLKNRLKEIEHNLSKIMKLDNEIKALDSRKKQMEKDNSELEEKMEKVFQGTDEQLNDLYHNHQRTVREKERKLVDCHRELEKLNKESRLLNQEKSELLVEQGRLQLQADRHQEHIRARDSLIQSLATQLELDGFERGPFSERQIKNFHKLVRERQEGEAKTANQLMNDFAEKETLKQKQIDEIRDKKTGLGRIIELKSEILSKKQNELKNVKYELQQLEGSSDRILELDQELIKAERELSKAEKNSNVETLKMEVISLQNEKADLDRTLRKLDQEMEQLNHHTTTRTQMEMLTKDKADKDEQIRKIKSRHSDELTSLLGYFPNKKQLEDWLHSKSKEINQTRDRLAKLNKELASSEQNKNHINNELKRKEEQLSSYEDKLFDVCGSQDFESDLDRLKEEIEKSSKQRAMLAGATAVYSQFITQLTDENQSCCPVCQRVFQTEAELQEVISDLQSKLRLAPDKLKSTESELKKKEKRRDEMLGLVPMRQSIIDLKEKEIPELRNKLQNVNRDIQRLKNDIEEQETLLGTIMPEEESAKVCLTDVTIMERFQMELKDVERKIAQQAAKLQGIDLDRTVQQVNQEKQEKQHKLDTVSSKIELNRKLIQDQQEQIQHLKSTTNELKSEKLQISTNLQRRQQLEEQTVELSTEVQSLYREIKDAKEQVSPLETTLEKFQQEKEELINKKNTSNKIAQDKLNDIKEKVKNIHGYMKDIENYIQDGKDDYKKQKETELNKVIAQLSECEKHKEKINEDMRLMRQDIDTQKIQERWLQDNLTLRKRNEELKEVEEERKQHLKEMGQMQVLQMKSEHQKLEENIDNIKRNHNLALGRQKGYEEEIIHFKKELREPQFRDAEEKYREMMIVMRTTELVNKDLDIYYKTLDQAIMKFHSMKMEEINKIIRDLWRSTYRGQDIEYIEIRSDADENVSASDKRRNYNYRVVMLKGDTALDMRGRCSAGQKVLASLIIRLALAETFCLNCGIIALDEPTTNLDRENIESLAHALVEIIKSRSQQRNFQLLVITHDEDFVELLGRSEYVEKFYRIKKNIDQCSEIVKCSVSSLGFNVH
inactive: [1] -0.002 | [2] 0.008 | [3] 0.036 | [4] -0.016 | [5] 0 | [6] 0.002 | [7] 0.031 | [8] 0.007 | [9] -0.002 | [10] 0.02 | [11] 0.031 | [12] 0.064 | [13] 0.044 | [14] -0.039 | [15] 0.02 | [16] -0.017 | [17] 0.029 | [18] 0.021 | [19] -0.023 | [20] 0.033

RDH13 (UniProt Q8NBN7)
inactive: [1] 0.056 | [2] -0.135 | [3] 0.072 | [4] -0.019 | [5] -0.005 | [6] -0.064 | [7] 0.018 | [8] 0.084 | [9] 0 | [10] 0.042 | [11] 0.04 | [12] -0.231 | [13] 0.161 | [14] -0.019 | [15] 0.082 | [16] -0.08 | [17] -0.101 | [18] 0.029 | [19] -0.037
active: [20] -0.322
